Measured values taken from the supplement of paper PMC10338343.
± gives the standard deviation.

Assays:
[1] = system: MILI (PIWIL2) piRISC loaded with L1MC piRNA (26 nt); assay: pre-steady-state target cleavage rate (min^-1); guide: L1MC piRNA 5'p-UAACUAAAUACUAUGCAAGCUGUAGG; higher = faster piRNA-guided slicing of the target; settings: auxiliary factor: 500 nM mouse GTSF1;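 further: 1 nM active piRISC with 0.1 nM target library at 33 °C single turnover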
Method in brief: (§1)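 The pre-steady-state cleavage rate was derived from a burst-and-steady-state fit of Cleave-'n-Seq data. For these assays, 1 nM active affinity-purified piRISC loaded with a single synthetic guide was mixed with […] a transcribed, DNA-blocked target RNA library in HEPES–potassium acetate buffer at 33 °C, with or without 500 nM GTSF1 partner protein, for 0–8 or 0–960 min. Sequencing counts of uncleaved targets were normalised to depth and to weakly complementary targets, and k3 was capped at 0.0001 min^-1 after three trials were pooled.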

[2] = system: EfPiwi piRISC loaded with L1MC piRNA (26 nt); assay: pre-steady-state target cleavage rate (min^-1); auxiliary factor: 500 nM Ephydatia muelleri Gtsf1; guide: L1MC piRNA 5'p-UAACUAAAUACUAUGCAAGCUGUAGG; MIWI and MILI are mouse PIWI proteins and EfPiwi is from a freshwater sponge; tags in brackets are library labels; higher = faster piRNA-guided slicing of the target
Method in brief: as §1

Sequence | pre-steady-state target cleavage rate [1] | pre-steady-state target cleavage rate [2]
UCCUGGAUCAGGUUGCAUAGUAUUUAGAUA | 0.1 ± 0.023 | 0.00381 ± 0.0026
UCCUGGUACAGCUUGCAUAGUAUUUUGAAA | 0.06 ± 0.022 | 0.00282 ± 0.0028
UCCUCCUAGAGCUUGCAUAGUUUUUAGUUA | 0.0719 ± 0.011 | 0.00428 ± 0.0017
UCCUCCUACAGCUUGGAUAGAAUUUAGUUA | 0.0614 ± 0.015 | 0.00574 ± 0.0016
UCCUGGAUGUGGAUGCAUAGUAUUUAGAAA | 0.013 ± 0.0055 | 0.00388 ± 0.0027
UCCUGCUACAGCUUGCUUAGUAUUUAGAAA | 0.0602 ± 0.019 | 0.00409 ± 0.0022
UCCUGGUACUGCUUGCAUAGUAUUUACAAA | 0.00977 ± 0.0049 | 0.00278 ± 0.0027
UCCUGGUACAGCUUGCAUAGUAAUAAGUUA | 0.204 ± 0.033 | 0.00546 ± 0.0031
UCCUGGAUGAGCUUCCAUAGUAUUUAGUUA | 0.0222 ± 0.011 | 0.00346 ± 0.0018
UCCUGGUACAGCUUGCAUUGUAUUUAGAUA | 0.0565 ± 0.016 | 0.00292 ± 0.0018
UCCUCCUACAGCUUGCAUAGUUUUUACUUA | 0.036 ± 0.0086 | 0.00304 ± 0.0026
UCCUGGAACAGCUUGCAUACUAUUUAGAUA | 0.013 ± 0.0053 | 0.00312 ± 0.0022
UCCUGGUACAGCUUGCAAAGUAUUUAGUAA | 0.0794 ± 0.014 | 0.00304 ± 0.0024
UCCUGGAUGUGCUUCCAAAGUAUUUAGUUA | 0.0214 ± 0.0068 | 0.00463 ± 0.0046
UCCUGCUACAGCUAGCAUAGAAUUUAGUUA | 0.0821 ± 0.018 | 0.00327 ± 0.0022
UCCUGCUACAGCUUGCAUUAGUAUUUAGUUA | 0.017 ± 0.007 | 0.00378 ± 0.003
UCCUGGAACAGCUUGCAUACUAUUAAGUUA | 0.0333 ± 0.012 | 0.00246 ± 0.0024
UCCUGCUACAGCUUGGAUACUAUUUAGUUA | 0.0884 ± 0.018 | 0.00633 ± 0.0024
UCCUGCUACAGCUUGCAUAGUAAAUAGUUA | 0.17 ± 0.027 | 0.00532 ± 0.0029
UCCUGCUACAGCUAGCAUAGUAUUUAGUAA | 0.212 ± 0.019 | 0.00623 ± 0.002
